Experimental data reported in the supplement of paper PMC11732987, “Enantioselective OTUD7B fragment discovery through chemoproteomics screening and high-throughput optimisation” (Communications Chemistry, 2025).

Assays:
Assay in all cases: log2 ratio of Biotin-Ahx-Ub-VS probe labelling (fragment/DMSO); higher = less target engagement (more negative = stronger competition), active = hit call of the paper (q ≤ 0.05, log2 ratio ≤ -1)
Conditions in all cases: compound concentration: 200 uM; treatment time: 3 h
USP19 = molecular target: T1, USP19 (UniProt O94966)
T1 sequence (whole entry): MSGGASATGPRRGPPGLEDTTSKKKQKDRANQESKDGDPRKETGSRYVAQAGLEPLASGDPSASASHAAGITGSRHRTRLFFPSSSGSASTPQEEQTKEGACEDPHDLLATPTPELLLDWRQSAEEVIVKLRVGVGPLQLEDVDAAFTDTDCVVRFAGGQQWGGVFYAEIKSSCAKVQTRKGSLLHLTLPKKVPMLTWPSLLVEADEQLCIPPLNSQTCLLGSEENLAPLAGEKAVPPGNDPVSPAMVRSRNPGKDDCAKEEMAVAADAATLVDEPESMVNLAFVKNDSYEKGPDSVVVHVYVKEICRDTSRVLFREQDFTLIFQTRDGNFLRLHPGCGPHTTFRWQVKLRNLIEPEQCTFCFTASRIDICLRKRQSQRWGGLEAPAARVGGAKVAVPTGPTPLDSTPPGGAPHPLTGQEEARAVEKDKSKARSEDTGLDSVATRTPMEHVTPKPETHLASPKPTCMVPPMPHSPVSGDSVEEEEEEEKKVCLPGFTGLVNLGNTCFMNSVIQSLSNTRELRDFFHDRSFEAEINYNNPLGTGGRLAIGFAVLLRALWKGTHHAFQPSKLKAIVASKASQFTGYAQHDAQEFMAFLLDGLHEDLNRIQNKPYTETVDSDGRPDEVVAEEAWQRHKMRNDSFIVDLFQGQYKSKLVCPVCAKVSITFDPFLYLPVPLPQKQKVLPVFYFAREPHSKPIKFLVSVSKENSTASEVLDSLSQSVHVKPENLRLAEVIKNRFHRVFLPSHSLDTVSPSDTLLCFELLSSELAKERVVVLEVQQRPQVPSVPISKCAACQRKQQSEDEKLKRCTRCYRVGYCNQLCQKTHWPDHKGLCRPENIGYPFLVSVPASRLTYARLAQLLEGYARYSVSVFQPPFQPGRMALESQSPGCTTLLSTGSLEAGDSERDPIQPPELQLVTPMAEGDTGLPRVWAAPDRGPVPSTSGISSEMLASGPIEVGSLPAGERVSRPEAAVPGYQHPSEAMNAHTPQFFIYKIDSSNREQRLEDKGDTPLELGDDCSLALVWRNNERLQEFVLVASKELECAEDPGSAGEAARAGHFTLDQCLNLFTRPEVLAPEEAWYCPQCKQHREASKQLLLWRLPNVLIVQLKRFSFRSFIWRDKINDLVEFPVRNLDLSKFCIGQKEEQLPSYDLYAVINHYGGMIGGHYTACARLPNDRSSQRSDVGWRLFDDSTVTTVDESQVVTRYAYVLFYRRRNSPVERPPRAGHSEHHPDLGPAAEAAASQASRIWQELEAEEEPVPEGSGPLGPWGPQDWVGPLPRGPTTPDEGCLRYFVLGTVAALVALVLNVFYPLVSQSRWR
How it was run: (§1)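 Each value is an average log2 ratio of fragment to vehicle, tested by unpaired t-test. The underlying Spectronaut label-free quantities were global-median-normalised, and only proteins with ≥2 unique peptides were included. Triplicate HEK293T lysate samples (495 µg) were exposed to fragment at 200 µM or vehicle for 3 h, then to Biotin-Ahx-Ub-VS at 0.5 µM final for 1 h, before NeutrAvidin enrichment of labelled DUBs, LysC and trypsin digestion, and diaPASEF LC-MS/MS.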

USP24 = USP24 (UniProt Q9UPU5)
Chain of USP24 (Q9UPU5 whole entry): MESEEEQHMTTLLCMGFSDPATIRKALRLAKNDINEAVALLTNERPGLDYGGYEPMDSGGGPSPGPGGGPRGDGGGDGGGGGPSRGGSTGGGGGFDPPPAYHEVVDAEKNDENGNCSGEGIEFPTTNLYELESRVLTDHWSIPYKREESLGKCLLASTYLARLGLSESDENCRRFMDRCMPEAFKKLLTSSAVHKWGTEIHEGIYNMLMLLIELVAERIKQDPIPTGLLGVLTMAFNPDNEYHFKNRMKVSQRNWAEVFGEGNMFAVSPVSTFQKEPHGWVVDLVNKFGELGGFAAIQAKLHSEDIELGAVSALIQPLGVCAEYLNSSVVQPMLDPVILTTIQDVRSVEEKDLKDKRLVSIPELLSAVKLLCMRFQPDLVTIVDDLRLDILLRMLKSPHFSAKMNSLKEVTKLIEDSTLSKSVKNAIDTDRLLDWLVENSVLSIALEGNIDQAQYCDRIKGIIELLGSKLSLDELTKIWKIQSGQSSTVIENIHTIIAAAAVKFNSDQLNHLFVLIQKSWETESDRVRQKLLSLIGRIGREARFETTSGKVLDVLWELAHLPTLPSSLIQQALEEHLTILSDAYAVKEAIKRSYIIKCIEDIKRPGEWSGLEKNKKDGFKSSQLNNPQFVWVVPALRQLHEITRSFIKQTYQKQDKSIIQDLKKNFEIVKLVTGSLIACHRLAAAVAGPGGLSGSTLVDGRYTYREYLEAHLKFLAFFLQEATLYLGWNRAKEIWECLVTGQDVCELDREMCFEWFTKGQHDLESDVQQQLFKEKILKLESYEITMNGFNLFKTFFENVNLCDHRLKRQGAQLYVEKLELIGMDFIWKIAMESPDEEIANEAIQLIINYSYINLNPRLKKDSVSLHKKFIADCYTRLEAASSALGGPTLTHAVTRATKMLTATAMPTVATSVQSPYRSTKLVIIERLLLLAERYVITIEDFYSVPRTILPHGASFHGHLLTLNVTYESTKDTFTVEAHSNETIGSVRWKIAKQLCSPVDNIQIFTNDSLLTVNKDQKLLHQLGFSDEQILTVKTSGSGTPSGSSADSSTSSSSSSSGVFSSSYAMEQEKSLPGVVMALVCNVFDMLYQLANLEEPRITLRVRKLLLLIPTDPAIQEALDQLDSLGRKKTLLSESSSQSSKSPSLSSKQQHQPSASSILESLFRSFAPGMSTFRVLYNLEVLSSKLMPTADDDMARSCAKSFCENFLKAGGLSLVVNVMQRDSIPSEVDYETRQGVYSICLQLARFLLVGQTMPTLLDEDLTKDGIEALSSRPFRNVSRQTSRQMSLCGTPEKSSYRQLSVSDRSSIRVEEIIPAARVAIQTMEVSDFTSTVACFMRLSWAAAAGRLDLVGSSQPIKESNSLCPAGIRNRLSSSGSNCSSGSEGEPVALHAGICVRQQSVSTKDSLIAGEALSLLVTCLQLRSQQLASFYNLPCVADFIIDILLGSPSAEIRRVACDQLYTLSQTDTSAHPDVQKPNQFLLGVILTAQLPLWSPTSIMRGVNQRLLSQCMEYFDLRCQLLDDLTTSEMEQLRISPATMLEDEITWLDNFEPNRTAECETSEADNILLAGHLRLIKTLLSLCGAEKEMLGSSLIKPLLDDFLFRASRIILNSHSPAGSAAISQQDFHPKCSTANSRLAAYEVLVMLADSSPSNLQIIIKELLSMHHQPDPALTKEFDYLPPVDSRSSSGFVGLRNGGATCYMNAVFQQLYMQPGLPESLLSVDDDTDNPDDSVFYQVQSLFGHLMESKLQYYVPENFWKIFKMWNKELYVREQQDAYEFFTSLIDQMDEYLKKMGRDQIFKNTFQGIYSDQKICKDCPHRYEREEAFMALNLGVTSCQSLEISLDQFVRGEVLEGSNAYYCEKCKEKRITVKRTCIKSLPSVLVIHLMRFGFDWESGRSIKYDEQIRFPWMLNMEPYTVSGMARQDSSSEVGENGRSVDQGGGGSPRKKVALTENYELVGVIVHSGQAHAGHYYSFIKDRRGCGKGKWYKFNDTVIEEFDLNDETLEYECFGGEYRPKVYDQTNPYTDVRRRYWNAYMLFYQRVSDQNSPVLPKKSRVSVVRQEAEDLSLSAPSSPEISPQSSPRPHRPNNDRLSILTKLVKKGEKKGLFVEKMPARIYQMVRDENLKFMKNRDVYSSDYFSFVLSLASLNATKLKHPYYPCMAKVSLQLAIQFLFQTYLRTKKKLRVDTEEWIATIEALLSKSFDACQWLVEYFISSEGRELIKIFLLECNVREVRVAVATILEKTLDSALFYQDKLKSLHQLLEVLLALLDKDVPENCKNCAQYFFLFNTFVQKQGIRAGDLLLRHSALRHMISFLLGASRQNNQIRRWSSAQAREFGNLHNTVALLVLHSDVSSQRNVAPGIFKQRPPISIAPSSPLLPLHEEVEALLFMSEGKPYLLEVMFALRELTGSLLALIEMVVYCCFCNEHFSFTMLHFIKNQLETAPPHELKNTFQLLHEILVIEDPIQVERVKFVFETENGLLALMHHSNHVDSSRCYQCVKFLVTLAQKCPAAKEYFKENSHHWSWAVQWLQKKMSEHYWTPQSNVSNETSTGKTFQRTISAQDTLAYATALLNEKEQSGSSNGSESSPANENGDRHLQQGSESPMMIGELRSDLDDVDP
How it was run: as §1

USP25 = molecular target: T2, USP25 (UniProt Q9UHP3)
T2 sequence (whole entry): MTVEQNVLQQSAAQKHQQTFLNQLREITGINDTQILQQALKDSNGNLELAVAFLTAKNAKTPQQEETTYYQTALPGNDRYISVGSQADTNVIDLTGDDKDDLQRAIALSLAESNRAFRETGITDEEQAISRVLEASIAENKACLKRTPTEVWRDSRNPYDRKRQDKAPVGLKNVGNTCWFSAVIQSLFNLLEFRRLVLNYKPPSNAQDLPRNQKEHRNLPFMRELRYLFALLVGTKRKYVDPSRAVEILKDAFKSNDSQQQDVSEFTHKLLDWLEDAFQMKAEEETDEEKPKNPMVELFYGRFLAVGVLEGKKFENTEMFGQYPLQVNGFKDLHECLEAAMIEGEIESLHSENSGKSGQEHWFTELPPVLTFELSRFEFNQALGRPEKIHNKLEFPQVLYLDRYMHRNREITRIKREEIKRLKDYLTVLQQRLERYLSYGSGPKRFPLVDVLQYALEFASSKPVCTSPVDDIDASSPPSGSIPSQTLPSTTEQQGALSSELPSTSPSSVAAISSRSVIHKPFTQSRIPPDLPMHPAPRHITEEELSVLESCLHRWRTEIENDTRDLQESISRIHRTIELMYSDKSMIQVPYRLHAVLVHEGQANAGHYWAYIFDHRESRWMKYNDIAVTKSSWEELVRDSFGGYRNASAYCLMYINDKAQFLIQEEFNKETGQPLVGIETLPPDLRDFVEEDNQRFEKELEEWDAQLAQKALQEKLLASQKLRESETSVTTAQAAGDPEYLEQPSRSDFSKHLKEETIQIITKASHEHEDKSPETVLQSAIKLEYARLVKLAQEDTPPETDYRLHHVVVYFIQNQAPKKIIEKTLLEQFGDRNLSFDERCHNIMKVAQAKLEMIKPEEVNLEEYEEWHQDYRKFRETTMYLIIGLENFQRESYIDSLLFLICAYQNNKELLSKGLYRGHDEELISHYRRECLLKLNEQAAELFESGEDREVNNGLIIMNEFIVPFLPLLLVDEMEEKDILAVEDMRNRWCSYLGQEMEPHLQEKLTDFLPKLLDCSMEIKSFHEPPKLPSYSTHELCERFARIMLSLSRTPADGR
How it was run: as §1

USP28 = molecular target: T3, USP28 (UniProt Q96RU2)
T3 sequence (whole entry): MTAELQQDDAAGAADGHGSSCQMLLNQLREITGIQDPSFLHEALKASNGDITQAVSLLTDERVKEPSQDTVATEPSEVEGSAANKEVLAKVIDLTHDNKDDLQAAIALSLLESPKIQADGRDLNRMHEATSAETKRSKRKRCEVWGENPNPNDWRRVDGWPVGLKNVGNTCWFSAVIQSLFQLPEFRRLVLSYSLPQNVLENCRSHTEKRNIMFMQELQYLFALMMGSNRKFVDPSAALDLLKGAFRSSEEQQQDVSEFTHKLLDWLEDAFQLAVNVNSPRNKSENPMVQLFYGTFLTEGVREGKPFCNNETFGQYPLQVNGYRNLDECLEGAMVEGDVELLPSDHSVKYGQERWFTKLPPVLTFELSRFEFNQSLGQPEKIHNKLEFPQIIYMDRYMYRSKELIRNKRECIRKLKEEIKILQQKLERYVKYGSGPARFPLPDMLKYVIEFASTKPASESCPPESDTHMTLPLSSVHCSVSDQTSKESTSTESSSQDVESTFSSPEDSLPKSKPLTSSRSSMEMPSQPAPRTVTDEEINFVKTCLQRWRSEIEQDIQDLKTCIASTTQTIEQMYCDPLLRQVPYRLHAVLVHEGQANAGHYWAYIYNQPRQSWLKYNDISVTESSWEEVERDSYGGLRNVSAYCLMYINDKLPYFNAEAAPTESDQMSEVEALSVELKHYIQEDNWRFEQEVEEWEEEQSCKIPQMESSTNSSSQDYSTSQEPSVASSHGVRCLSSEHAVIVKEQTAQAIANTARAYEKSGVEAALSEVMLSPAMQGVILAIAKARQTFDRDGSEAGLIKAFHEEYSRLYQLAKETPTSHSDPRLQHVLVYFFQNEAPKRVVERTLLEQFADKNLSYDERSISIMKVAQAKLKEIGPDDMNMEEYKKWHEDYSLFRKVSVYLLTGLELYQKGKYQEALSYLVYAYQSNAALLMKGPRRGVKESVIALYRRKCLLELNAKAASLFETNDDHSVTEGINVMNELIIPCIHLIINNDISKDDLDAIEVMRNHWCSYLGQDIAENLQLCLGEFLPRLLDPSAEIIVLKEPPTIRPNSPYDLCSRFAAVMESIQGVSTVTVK
How it was run: as §1

Measured: log2 ratio of Biotin-Ahx-Ub-VS probe labelling

Cc1ccccc1OCC(=O)N1CCN(C(=O)CCl)CC1
inactive: USP19 -0.401 | USP24 -0.309 | USP25 -0.0662 | USP28 -0.249
